The source of these data is PubChem BioAssay AID1851 (National Center for Advancing Translational Sciences (NCATS), 2009).

Molecules are shown by their SMILES. Hit rate of the full screen: of about 16,000 compounds, about 4,000 (25%) were called active. Not shown: some 26% with an inconclusive outcome. Only a sample is shown. A number with no mark means an inactive call. Calls follow the shape of the dose curve; as a rule, active = well fitted curve in the direction sought with a large enough effect; inconclusive = small, poorly fitted or top-dose-only effect, or effect the other way; inactive = no such curve, though single readings can be large or run the other way.
% is scaled to controls: 0 for no effect and ±100 for the full control effect.

In this test the target is Cytochrome P450 2C9 (Homo sapiens) (UniProt P11712). In words: Cytochrome panel assay with activity outcomes. Particulars: recombinant CYP, pro-luciferin dealkylation, luminescence, p450-cyp2c9; series mostly up to 57.1 µM; activity, negative = inhibition: at the top concentration.
Sequence of Cytochrome P450 2C9 (Homo sapiens) (P11712 whole entry, looked up): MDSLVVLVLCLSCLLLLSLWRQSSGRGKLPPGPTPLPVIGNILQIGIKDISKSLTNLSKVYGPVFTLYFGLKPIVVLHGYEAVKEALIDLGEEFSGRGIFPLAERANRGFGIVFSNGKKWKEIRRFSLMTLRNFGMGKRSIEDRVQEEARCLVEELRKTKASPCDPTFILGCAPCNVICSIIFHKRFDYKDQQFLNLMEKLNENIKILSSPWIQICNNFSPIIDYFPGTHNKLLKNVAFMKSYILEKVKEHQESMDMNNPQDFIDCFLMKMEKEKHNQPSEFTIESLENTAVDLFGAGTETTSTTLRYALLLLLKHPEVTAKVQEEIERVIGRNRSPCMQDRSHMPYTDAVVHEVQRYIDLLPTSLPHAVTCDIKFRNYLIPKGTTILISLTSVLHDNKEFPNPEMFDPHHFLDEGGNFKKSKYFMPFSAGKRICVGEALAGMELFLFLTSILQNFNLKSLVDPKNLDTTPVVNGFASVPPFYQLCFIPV
On to `Cn1cc(-c2nc3cnc(N4CCOCC4)nc3n(CCC#N)c2=O)c2ccccc21`, for which the “activity, negative = inhibition” value was 9.88%.
For `CCCN1CNC(=S)N(c2cccc(C)c2C)C1`, the “activity, negative = inhibition” value was 16.7%.
As for `NC(=O)C1CCN(C(=O)CN2C(=O)c3ccccc3S2(=O)=O)CC1`, the AC50 entry is “inactive”.
As for `CCC(C)NC(=O)C1c2cc(OC)c(OC)cc2C(=O)N(C)C1c1cccs1` (stereo not given), the “activity, negative = inhibition” value is 4.6%.
With `CC(C)(C)c1ccc(C(=O)Nc2ccc(NC(=O)c3ccco3)cc2)cc1`, the AC50 (commonly the concentration giving half of the maximal activity seen) was 8.91 µM (active).
The same measure, in the same setting: as for `COc1ccc(C2Nc3ccccc3C(=O)N2Cc2ccco2)cc1COc1ccc([N+](=O)[O-])cc1` (stereo not given), the figure is 0.178 µM (active).
For `COc1ccccc1CNCc1cccs1`, the “activity, negative = inhibition” value is 5.82%.
With `Clc1ccccc1C(Nc1ncccn1)Nc1ncccn1`, the activity, negative = inhibition was 4.43% [at 11.4 µM].
For `COc1ccccc1CNc1nc(-c2ccccc2CN(C)C)nc2ccccc12`, the activity, negative = inhibition was 5.51% [at 2.29 µM].
In the case of `O=C1c2cccc3cccc(c23)C(=O)N1CC1CCN(CC(O)COc2ccc3ccccc3c2)CC1` (stereo not given), the AC50 is 0.891 µM (active).
In the case of `Cc1nc2cnc(N3CCN(C)CC3)nc2n(-c2ccccc2)c1=O`, the “activity, negative = inhibition” value is 23.4%.
With `Cc1sc2ccccc2[n+]1CCC(=O)O`, the activity, negative = inhibition was 9.02% [at 11.4 µM].
`COc1ncc2nc(C)c(=O)n(C3CC3)c2n1`: the “activity, negative = inhibition” value is 9.09%.
As to `C[C@@]1(C(NC(=O)c2cccs2)c2ccc(-c3ccccc3)cc2)C[C@H]1C1CCCCC1` (stereo not given in full), the AC50 result is “inactive”.
For `CC(=O)NC1(c2cccc(F)c2)CCN(CC(=O)NC(C)C)CC1`, the “activity, negative = inhibition” value was -0.525%.
As for `COc1cc(/C=C(\C#N)C(N)=O)cc(CSc2nc3ccccc3s2)c1O`, the “activity, negative = inhibition” value was -7.23%.
Consider `C/C(CCN1CCCc2nc(C)c(C)cc21)=N\OC[C@@H](C)[C@H](OCc1ccccc1)C(C)C`, for which the activity, negative = inhibition is 24.5% [at 11.4 µM].
Regarding `COc1cccc(/C=N/NC(=O)c2c(-c3ccccc3)noc2C)c1`, the AC50 was 3.55 µM (active).
`CCCc1nnc(SCC(=O)O)n1/N=C/c1ccc2c(c1)OCO2`: the “activity, negative = inhibition” value is -24.4%.
With `NCCS`, the “activity, negative = inhibition” value is -13.1%.
Consider `O=C(Nc1ccc2c(c1)OCCO2)c1cccc2nc3ccccc3nc12`, for which the AC50 is 12.6 µM (active).
Take `CCOC(=O)C1CN(S(=O)(=O)c2cccc(C(F)(F)F)c2)c2cc(CC(=O)OC)ccc2O1` (stereo not given): the AC50 was 6.31 µM (active).
As for `Cc1cnc(CNc2ccnc(-c3cccc(NS(C)(=O)=O)c3)n2)cn1`, the activity, negative = inhibition is 16.8% [at 2.29 µM].
Take `CCN=C1NN=C(c2ccc(C)cc2)CS1`: the AC50 is 6.31 µM (active).
Regarding `COc1cccc(-c2nc(N(C)Cc3ccco3)c3ccccc3n2)c1`, the activity, negative = inhibition was -10.2% [at 2.29 µM].
Same read-out and setting: under `Oc1ccc([C@@H]2CNCc3sccc32)cc1O` stands -16.1%; under `CN(C)CCCN=c1c2ccccc2n(C)c2[nH]c(=O)n(C)c(=O)c12`, -3.97% [at 11.4 µM].
On the same count and under the same terms, as for `CNc1cc(-c2ccccc2CN(C)C)ncn1`, the figure is 24.8% [at 2.29 µM].
Regarding `O=C(CCc1ccc(O)cc1)c1c(O)cc(O)cc1O`, the AC50 is 12.6 µM (active).
Turning to `C/C(=N\NC(=S)Nc1cccc(C)c1)c1ccccc1`, the AC50 is 6.31 µM (active).
For `Cn1c(=O)c(-c2ccc(Cl)cc2)nc2cnc(Oc3ccccc3)nc21`, the AC50 result is “inactive”.
Turning to `O=C(Cn1cnc2ccccc21)NC(c1ccccc1)c1ccccc1`, the AC50 was 15.8 µM (active).
For `N=C(N)SCCc1ccc(OCc2ccc([N+](=O)[O-])cc2)cc1`, the “activity, negative = inhibition” value is 12.8%.
On the same count and under the same terms, as for `NCC[C@H]1CCC[C@H](CCN)N1`, the figure is 18.1%; as for `O=C1S/C(=C/c2ccc(N3CCOCC3)o2)C(=O)N1Cc1ccc(F)cc1`, -19.5%; as for `CN1CCN(c2ncc3nc(-c4cccs4)c(=O)n(C[C@H]4CCCO4)c3n2)CC1`, 16.1%.
Turning to `N#Cc1ccc(CN2CCC3(CC2)CCN(S(=O)(=O)c2ccccc2)CC3)cc1`, the “activity, negative = inhibition” value is -8.31%.
In the case of `COc1cccc(C2C(C(=O)c3cc4ccccc4o3)=C(O)C(=O)N2c2cc(C)on2)c1OC` (stereo not given), the AC50 is 14.1 µM (active).
As for `O=C(Nn1cnc2ccccc2c1=O)c1ccc(F)cc1Cl`, the “activity, negative = inhibition” value was 13.4%.
`COc1ccc(Oc2nc(C)cc(C)c2S(=O)(=O)c2ccc(C)cc2)cc1`: the AC50 was 14.1 µM (active).
Take `O=c1oc(-c2ccco2)nc2c1cnn2-c1ccccc1`: the AC50 is 12.6 µM (active).
Consider `CCN(CC)C(=O)CSc1nc(O)cc(=O)n1CC`, for which the “activity, negative = inhibition” value is -12.4%.
On the same count and under the same terms, as for `CCCCN(c1ccccc1)c1ncnc2c1cnn2C`, the figure is 1.33% [at 11.4 µM].
As to `C[C@@H](C(=O)Nc1ccc2ccccc2c1)[C@H]1C[C@]1(C)[C@H](NP(=O)(c1ccccc1)c1ccccc1)c1ccccc1`, the AC50 is 3.16 µM (active).
The same measure, in the same setting: as for `O=[N+]([O-])c1ccc2nc(-c3ccccc3)n(OCc3ccc(Cl)cc3)c2c1`, the figure is 4.47 µM (active).
With `Cc1nc(NS(=O)(=O)c2ccc(Br)cc2)c2c3c(sc2n1)CCC3`, the AC50 is 0.224 µM (active).
Turning to `O=c1c2ccccc2nc2n1CC/C2=C\c1ccccc1[N+](=O)[O-]`, the AC50 is 5.01 µM (active).
Consider `C[C@@H]1/C=C\CC(=O)OC[C@H](C)C(=O)N[C@@H](Cc2ccccc2)C(=O)OC1`, for which the activity, negative = inhibition was 10.4% [at 11.4 µM].
`N#C/C(=C\c1ccc(O)c(O)c1)C(=O)Nc1ccccc1`: the “activity, negative = inhibition” value is -18.9%.
Regarding `C=CCNC(=O)c1ccc2nc(-c3ccccc3)c(-c3ccccc3)nc2c1`, the AC50 is 14.1 µM (active).
